# High-throughput results from PubChem BioAssay.
# GRIN3A LBD mod = binders of NR3A ligand-binding domain, primary screen, biophysical, differential scanning fluorimetry, uHTS; Tm shift relative to glycine control, % at 25 µM; AID 1259313, 2017; 340,000 tested, 2.5% active; NR3A LBD differential scanning fluorimetry, Tm shift; 0% = protein alone, 100% = glycine-bound protein; Glutamate receptor ionotropic, NMDA 3A (GRIN3A) ligand-binding domain;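 active = melting temperature shift of at least 10% of the positive control shift, at one fixed dose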
# CR mimetic SO = reduction of superoxide in aged yeast, primary screen, HTS; S. cerevisiae aged cells, superoxide DHE fluorescence; hits give low values; 330,000 tested, 0.18% active; superoxide response (% of plate mean), % at 10 µM;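 active = superoxide response under a set limit, about three screen SD below normal, cut at about 65% in these data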;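 note: yeast aged for seven days with compound at 30 °C before DHE staining; 100% = average MFI of all compound-treated wells on the plate with controls excluded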
# NALP1 inh = NALP1 inflammasome inhibitors in reconstituted yeast, colorimetric, S. cerevisiae, triplicate retest; inhibition, % at 10 µM; S. cerevisiae NALP1/ASC/caspase-1 growth, X-gal OD620, 72 h; 280,000 tested, 0.61% active; AID 2071, 2009; in the data active = inhibition mostly above about 24%, no sharp cut-off; inactive = mostly below about 32%
# UBC13 inh = UBC13 polyubiquitin chain formation inhibitors, primary screen, biochemical, TR-FRET, uHTS | Ubiquitin-conjugating enzyme E2 N (Homo sapiens), P61088 | inhibition, % at 20 µM | 330,000 tested, 0.47% active; in the data active = inhibition above about 45%, passing the limit was not always enough; inconclusive = no clear call, values can overlap the other calls
# Target sequence (P61088 whole entry, looked up): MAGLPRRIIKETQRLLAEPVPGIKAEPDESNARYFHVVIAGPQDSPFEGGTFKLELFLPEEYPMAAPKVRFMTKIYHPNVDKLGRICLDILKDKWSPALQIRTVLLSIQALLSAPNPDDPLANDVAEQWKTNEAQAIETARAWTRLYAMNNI
# dFosB activator = activators of delta FosB homodimer, primary screen, biochemical, fluorescence polarization, TAMRA-CDK5 oligo, single point | purified delta FosB; percent of positive-control signal above neutral wells | activation, % at 25 µM | 340,000 tested, 0.99% active | AID 493131, 2011;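 active = mean activation above about 17%, with every replicate also reaching it, limit read from the data, passing the limit was not always enough; inconclusive = only one of the two conditions met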
# Target sequence (P13346 whole entry, looked up): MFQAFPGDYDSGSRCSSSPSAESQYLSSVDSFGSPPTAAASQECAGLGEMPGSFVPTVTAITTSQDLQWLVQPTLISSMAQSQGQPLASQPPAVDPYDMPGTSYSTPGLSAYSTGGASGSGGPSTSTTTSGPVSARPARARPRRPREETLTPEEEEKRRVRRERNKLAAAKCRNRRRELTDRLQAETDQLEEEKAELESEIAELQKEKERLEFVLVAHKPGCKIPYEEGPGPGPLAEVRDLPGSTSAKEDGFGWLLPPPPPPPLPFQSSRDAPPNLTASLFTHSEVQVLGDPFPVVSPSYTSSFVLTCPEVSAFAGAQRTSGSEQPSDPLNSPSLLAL
# The depositor's hits bear a star; ? = inconclusive; nt = not tested or not shown. Compounds with a hit are over-represented: about 4.3% of the library has one in this group of screens.
SMILES,GRIN3A LBD mod,CR mimetic SO,NALP1 inh,UBC13 inh,dFosB activator
Cc1ccc(N=Nc2c(O)ccc3n[nH]nc23)cc1,13.3*,117.8,5.2,nt,-3.4
CCOC(=O)c1ccc(NC(=S)NCC(O)c2ccccc2)cc1 (stereo unspecified),10.3*,118.5,7.6,-2.6,-11.4
CCCCNC(=S)Nc1ccc2nc(N3CCN(CC)CC3)cc(C)c2c1,-4.5,88.7,22.3,11.1,-4.9
C=CCC[C@H](Cc1ccc(F)cc1)C(=O)OC[C@H](Cc1c[nH]c2ccccc12)NC(=O)[C@@H](CC=C)CC(=O)N[C@@H](CO)Cc1ccccc1,-5.2,100.4,nt,-12.8,4.9
Cc1cc(S(=O)(=O)Nc2ccc3cn[nH]c3c2)c(C)cc1Cl,-10.0,110.1,0.8,3.4,-10.0
CCOC(=O)c1nn(-c2ccc(Cl)cc2)c2nc(Nc3ccccc3)cc(=O)n12,-3.3,111.1,8.3,14.2,-2.4
O=C(COC(=O)c1c2c(nc3ccccc13)/C(=C\c1cccs1)CCC2)Nc1ccccc1,16.8*,101.6,12.3,-3.3,-0.5
c1ccc(-c2nccc(-c3ccc(-n4cnc5ccccc54)cc3)n2)cc1,0.7,105.4,12.8,11.7,130.3*
O=S(=O)(Nc1nc2ccccc2nc1N1CCc2ccccc2C1)c1ccc(Br)cc1,10.2*,86.7,13.5,nt,-28.2
COc1cccc(-c2csc(NC(=O)Nc3ccccc3)n2)c1,32.3*,97.3,11.4,5.6,2.8
c1ccc(Sc2ncnc3c2oc2ccccc23)cc1,33.8*,97.5,6.2,23.2,-0.3
O=C(NCC(F)(F)F)c1ccc(S(=O)(=O)Nc2ccccc2N2CCCC2)cc1,-4.0,83.3,nt,-10.7,53.1*
CCOC(=O)c1ccc2c(c1)nc(SCc1cn3ccsc3n1)n2CC,3.2,87.2,-4.1,2.3,-9.9
COc1cc(Cl)cc(CN2CCC(CCC(=O)NC3CC3)CC2)c1OC,-0.6,113.0,1.0,0.6,3.0
O=C(N/N=C/c1ccco1)Nc1ccccc1,2.5,98.5,36.2,-2.5,4.3
Nc1ccc(C(=O)OCc2nc3cc4ccccc4cc3[nH]2)cc1,4.6,116.0,4.5,-12.2,-2.9
CC(C)c1ccc(OCC(O)CNC(C)c2ccccc2)cc1 (stereo unspecified),-2.3,117.4,16.1,22.3,-3.8
COc1ccc(/C=N\NC(=O)c2cc(O)c(O)c(O)c2)cc1COc1ccc(C(=O)OCC(C)C)cc1,76.9*,101.5,16.5,-31.4,-1.7
COc1cc(CN2CCC(N3CCC(C(=O)N4CCCC4)CC3)CC2)cc2c1OCO2,-0.2,99.5,15.9,1.3,-3.3
COc1ccc(C2N(Cc3ccccc3)CCN2Cc2ccccc2)cc1[N+](=O)[O-],3.3,100.2,27.5,8.4,3.1
COc1ccc([C@@]23Oc4cc(OC)cc(OC)c4[C@]2(O)[C@H](O)[C@H](C(=O)N(C)C)[C@H]3c2ccccc2)cc1,1.0,nt,nt,nt,-1.0
COC(=O)c1c(N2C(=O)CC(Sc3ccccc3C(=O)O)C2=O)sc(C)c1C (stereo unspecified),0.8,89.8,21.5*,-2.8,-1.2
COc1cccc(C(=O)Nc2nc(-c3ccncc3)cs2)c1,-17.0,92.7,0.8,-4.7,7.3
CCCCNC(=O)Nc1ccccc1C(=O)NCCC,-0.6,94.2,-31.6,-10.3,-5.6
O=C(NCc1ccco1)c1sc2cc(Cl)ccc2c1Cl,4.3,106.0,7.6,-0.4,-7.3
SMILES,GRIN3A LBD mod,CR mimetic SO,NALP1 inh,UBC13 inh,dFosB activator
COc1ccc(/C=N/NC(=O)c2nc(Cl)c(Cl)c(N)c2Cl)cc1COc1ccccc1F,0.9,122.1,-27.8,-5.3,3.9
COc1ccc(NC(=O)/C=C/c2cccc(Br)c2)cn1,32.6*,83.5,17.8,-3.0,-15.3
C/C(=N\NC(=O)c1cc(C)nc2ccccc12)c1ccc([N+](=O)[O-])cc1,0.1,101.5,13.1,9.5,3.5
NC1=NC(=Nc2cccc(S(N)(=O)=O)c2)c2ccccc21,-0.4,104.2,-0.9,-6.5,-1.8
O=C(CSc1ccccc1)Nc1ccc(-c2nc3ccccc3[nH]2)cc1,32.9*,113.7,37.9,-6.3,15.3
O=[N+]([O-])c1ccc(NC(=S)NCCc2ccccc2)cc1,34.6*,111.6,34.5,5.4,-2.9
CCS(=O)(=O)C(C)(CCl)C(=O)Nc1ccc(C(=O)OC)cc1 (stereo unspecified),12.5*,99.4,10.2,2.7,-4.1
Cc1ccc(NC(=O)Nc2ccc(S(N)(=O)=O)cc2)cc1,11.1*,85.1,16.0,-4.6,-4.0
CC(=O)c1ccc(NC(=O)Nc2ccc(S(=O)(=O)N3CCCC3)cc2)cc1,30.2*,101.5,5.9,-10.7,-15.8
COc1cccc(/C=N/Nc2c(Cl)cncc2Cl)c1O,35.4*,116.4,17.4,4.5,11.8
O=c1[nH]c(CSc2nc3ccccc3s2)nc2ccccc12,1.1,99.3,nt,0.3,-6.6
COc1cccc(CN(C)C(=O)/C=C/c2ccc(S(=O)(=O)N3CCCCCC3)cc2)c1,24.4*,117.0,-3.2,0.1,-13.0
Cc1ccc(/C=N/NC(=O)CN2CCN(Cc3ccccc3)CC2)o1,0.3,117.1,44.8*,-2.2,0.2
CCS(=O)(=O)N1CCC(C(=O)NCc2ccc3c(c2)OCO3)CC1,-2.1,105.7,0.8,-7.0,-10.4
COc1ccc(C2=NOC(C(=O)N3CCN(C(=O)c4ccco4)CC3)C2)cc1OC (stereo unspecified),39.4*,137.2,13.9,-3.1,-4.2
CCCCC1CCC(C(=O)Nc2ccc(S(=O)(=O)Nc3nccs3)cc2)CC1 (stereo unspecified),15.4*,81.3,19.0,-41.9,-8.1
CC(C)(C)N(Cc1ccccc1)C(=O)COC(=O)C1CC1,1.1,91.8,nt,1.4,-5.5
Cc1cccc(C(=O)N2CCN(c3ccc([N+](=O)[O-])c(N4CCOCC4)c3)CC2)c1,-1.4,88.3,-3.7,-25.3,-6.4
Cc1ccc(/C=N/NC(=O)Cn2nnc(N)n2)o1,2.2,106.6,4.9,-1.2,-4.2
Cc1cc2oc(=O)cc(CN3CCN(Cc4ccccc4)CC3)c2cc1O,-2.7,114.1,6.6,-5.8,1.7
Cc1ccnn1-c1ccc(C(=O)NCc2ccccc2CN2CCOCC2)cc1,2.0,108.0,nt,15.7,-5.4
Cc1c(NC(=O)OC(C)C)sc(=S)n1C,-0.3,83.3,9.2,0.6,-2.2
